Drawing on PubChem BioAssay (NCATS), this text covers Potency, activity, negative = inhibition and redox activity (% of DA3003) for 32 compounds.

In assay [1] the test system is Nanoluciferase (engineered Oplophorus gracilirostris luciferase). The experiment in a line: Primary Nanoluciferase (NLuc) qHTS assay for identification of artifact compounds. (AID 1845222).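 Also: series mostly up to about 54 µM; 0% = DMSO and -100% = no enzyme.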 The procedure, abridged: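 Luminescence read-out of secreted NLuc in S16 cell conditioned medium (1:55); compounds tested with 15 min RT preincubation, then Nano-Glo substrate 1:100, 5 min. % inhibition vs no-enzyme and DMSO controls, 4-parameter Hill fit.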
(In qHTS, concentration-response curves come from the screen itself.)

Assay [2] can be described thus: Primary redox qHTS assay for identification of artifact compounds. (AID 1845223).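 Also: 0% = DMSO and 100% = reference compound.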 The procedure, abridged:
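Redox-cycling detection via DTT (250 uM final) oxidation coupled to Amplex Red (25 uM)/HRP (250 mU/mL) in HBSS. 15 min preincubation plus 30 min after DTT, room temperature. Ex/Em 525/598 nm; 4-parameter Hill fit against DMSO and 10 uM DA3003.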

Each structure is given as a SMILES string. Values without a mark were called inactive. Results filed as inconclusive are left out. Calls of active or inactive are those of the source. Calls follow the shape of the dose curve; as a rule, active = well fitted curve in the direction sought with a large enough effect; inconclusive = small, poorly fitted or top-dose-only effect, or another doubt; inactive = no such curve, though single readings can be large; an effect the other way counts as inactive or inconclusive. Where a SMILES comes first, the peptide text is derived from it. [ ]: non-standard residue; d: D form. ξ: configuration not given here. ξTyr(βOH) = NC(C(=O)O)C(O)c1ccc(O)cc1

Turning to `C[C@H]1CC[C@@]2(OC1)O[C@H]1CC3C4CC[C@H]5C[C@@H](O)CC[C@]5(C)C4CC(=O)[C@]3(C)[C@H]1[C@@H]2C` (some centres undefined), the Potency result in assay [1] and in assay [2] was “inactive” each time.

In the case of `C[C@@H](CC[C@@H]1[C@@]2(C)CCCC(C)(C)C2CC[C@@]1(C)O)CC(=O)O` (some centres undefined), the Potency entry in assay [1] and in assay [2] was “inactive” throughout.

In the case of `COC(=O)C1=COC(O[C@@H]2O[C@H](COC(=O)/C=C/c3ccc(O)cc3)[C@@H](O)[C@H](O)[C@H]2O)C2C(CO)=CCC12` (some centres undefined), the Potency entry in assay [1] and in assay [2] was “inactive” throughout.

As for `C[C@@H]1CC[C@]2(C(=O)O)CC[C@]3(C)C(=CCC4[C@@]5(C)C[C@@H](O)[C@H](O)[C@@](C)(CO)C5CC[C@]43C)C2[C@H]1C` (some centres undefined), the Potency entry in assay [1] and in assay [2] was “inactive” throughout.

On to `CCC(C)/C=C(C)/C=C/C1=CC2=C(Cl)C(=O)C(C)(OC(C)=O)C(=O)C2=CN1C(CCCN=C(N)N)C(=O)O` (centres undefined), for which the Potency entry in assay [1] and in assay [2] was “inactive” in each case.

Regarding `COc1ccc(CC(=O)NCc2ccccc2-c2ccccc2C(=O)NCCc2cccnc2)cc1`, the Potency result in assay [1] and in assay [2] was “inactive” throughout.

Consider `CC(C)c1c(NC(=O)Nc2ccc(Cl)cc2)c(=O)n(-c2ccccc2)n1C`, for which the Potency result in assay [1] and in assay [2] was “inactive” each time.

Turning to `CC(C)C1NC(=O)CNC(=O)C2CCCN2C(=O)C(Cc2c[nH]c3ccccc23)NC(=O)CNC(=O)C(C(O)c2ccc(O)cc2)NC(=O)CNC1=O` (centres undefined) (cyclo(G[ξTyr(βOH)]GWPGV); configuration not given here), the Potency entry in assay [1] and in assay [2] was “inactive” each time.

With `OC[C@H]1O[C@@H](O[C@H]2[C@H](O)[C@@H](CO)O[C@@H](OCc3ccccc3)[C@@H]2O[C@@H]2OC[C@](O)(CO)[C@H]2O)[C@H](O)[C@@H](O)[C@@H]1O`, the Potency result in assay [1] and in assay [2] was “inactive” each time.

`CC1(C)OC(=O)C=C[C@@]2(C)C1CC(=O)[C@]1(C)C2CC[C@@]2(C)[C@H](c3ccoc3)OC(=O)[C@H]3O[C@]321` (some centres undefined): the Potency result in assay [1] and in assay [2] was “inactive” in each case.

Turning to `CCCO[C@@H]1O[C@H](CO)[C@@H](O)[C@H](O)[C@H]1O[C@@H]1OC[C@@H](O)[C@H](O)[C@H]1O`, the Potency entry in assay [1] and in assay [2] was “inactive” throughout.

Consider `C=C(C(=O)O)[C@@H]1CC[C@@]2(C)CCC[C@@](C)(O)[C@@H]2C1`, for which the Potency entry in assay [1] and in assay [2] was “inactive” throughout.

For the compound `CC1(C)C=Cc2c(ccc3c2N=C2C(C)(C)[C@@H]4C[C@]56CCCN5C(=O)[C@@]4(C[C@]23O)NC6=O)O1`, the Potency entry in assay [1] and in assay [2] was “inactive” throughout.

As for `Cc1ncc(Cl)cc1NCc1ccc(C(=O)NC(CC2CCCC2)C(=O)NC2CC2)s1` (centres undefined), the Potency entry in assay [1] and in assay [2] was “inactive” in each case.

Consider `OC[C@H]1O[C@@H](Oc2cc(O)cc(-c3cc4ccc(O[C@@H]5O[C@H](CO)[C@@H](O)[C@H](O)[C@H]5O)cc4o3)c2)[C@H](O)[C@@H](O)[C@@H]1O`, for which the Potency result in assay [1] and in assay [2] was “inactive” each time.

Turning to `CC1(C)CCC[C@@]2(C)[C@H]1[C@H](O)C=C(CO)[C@]2(O)CO`, the Potency result in assay [1] and in assay [2] was “inactive” in each case.

`N=C(N)c1ccc2nc(-c3cc(CC(=O)NC(CC(=O)O)C(=O)O)cc(-c4cc(S(N)(=O)=O)ccc4O)c3O)[nH]c2c1` (centres undefined): the Potency result in assay [1] and in assay [2] was “inactive” throughout.

Regarding `CNc1nc(Cc2ccccc2)nc2c1CCNC[C@@H]2C`, the Potency result in assay [1] and in assay [2] was “inactive” throughout.

For the compound `CCOc1nc2c(N)ncnc2n1CC`, the Potency entry in assay [1] and in assay [2] was “inactive” throughout.

`CC(C)Oc1ccc(-c2nc(-c3cccc4c3CCC4NCCC(=O)O)no2)cc1C#N` (centres undefined): the Potency entry in assay [1] and in assay [2] was “inactive” throughout.

As to `C/C=C(\C)C(=O)OC1CC2C(CC=C3CC(OC4CC(OC)C(OC5CC(OC)C(OC6CC(OC)C(OC7CC(OC)C(OC8CC(OC)C(OC9OC(CO)C(O)C(O)C9O)C(C)O8)C(C)O7)C(C)O6)C(C)O5)C(C)O4)CCC32C)C2(O)CCC(C(C)=O)C12C` (centres undefined), the activity, negative = inhibition in assay [1] was 4.2% [at 11.6 µM]. Further, the redox activity (% of DA3003) in assay [2] was 12.2% [at 11.5 µM].

As to `OCC1=C[C@@H](O)[C@@H]2C=CO[C@@H](O[C@@H]3O[C@H](CO)[C@@H](O)[C@H](O)[C@H]3O)[C@H]12`, the Potency result in assay [1] and in assay [2] was “inactive” in each case.

For `C/C=C(/C)C(=O)OC1C2OC2C2(CO2)C2C3OC(=O)C(C)C3CCC12C` (centres undefined), the Potency result in assay [1] and in assay [2] was “inactive” in each case.

`NC1(c2ccc(NC(=O)c3ccnc(-c4cc(C(=O)O)ccn4)c3)cc2)CC1`: the Potency result in assay [1] and in assay [2] was “inactive” throughout.

On to `C/C(CO)=C1/CCC23COC(C2)C(O)(C(=O)O)CCC13` (centres undefined), for which the Potency result in assay [1] and in assay [2] was “inactive” each time.

Consider `CC(CCO)CCC1C2(C)CCCC(C)(C)C2CC[C@@]1(C)O` (some centres undefined), for which the Potency result in assay [1] and in assay [2] was “inactive” each time.

Consider `COC(=O)C[C@H]1C(C)(C)[C@H](OC(=O)C(C)C)C2CC3=C4CC(=O)O[C@@H](c5ccoc5)[C@]4(C)CCC3[C@@]1(C)C2=O` (some centres undefined), for which the Potency entry in assay [1] and in assay [2] was “inactive” in each case.

In the case of `CC1CC2OCC3(O)CCC(O)C(C14CC(c1ccoc1)OC4=O)C23CO` (centres undefined), the Potency entry in assay [1] and in assay [2] was “inactive” throughout.

`C/C(=C\C(=O)C(C)C1CCC2C3=C(CCC21C)C1(C)CCC(=O)C(C)(C)C1(O)CC3)C(C)(C)O` (centres undefined): the Potency result in assay [1] and in assay [2] was “inactive” throughout.

In the case of `CC1OC(O[C@@H]2[C@H](O)[C@@H](OC3OC(CO)C(O)C(O)C3O)[C@H](OC(=O)[C@]34CCC(C)(C)C[C@H]3C3=CCC5[C@@]6(C)CC[C@H](O[C@@H]7O[C@H](C(=O)O)[C@@H](O)[C@H](O[C@@H]8OC[C@@H](O)[C@H](O)[C@H]8O)[C@H]7O[C@@H]7O[C@H](CO)[C@H](O)[C@H](O)[C@H]7O)[C@@](C)(C=O)C6CC[C@@]5(C)[C@]3(C)C[C@H]4O)O[C@@H]2C)C(O)C(O)C1OC1OCC(O)C(O)C1O` (some centres undefined), in assay [1], the activity, negative = inhibition was 0% [at 6.45 µM]. Further, the redox activity (% of DA3003) in assay [2] is -1.5% [at 6.41 µM].

In the case of `C=C1CC[C@@H]2[C@@](C)(CO[C@@H]3O[C@H](CO)[C@@H](O)[C@H](O)[C@H]3O)[C@H](O)CC[C@@]2(C)[C@@H]1CC/C(C)=C/CO[C@@H]1O[C@H](CO)[C@@H](O)[C@H](O)[C@H]1O`, the Potency result in assay [1] and in assay [2] was “inactive” in each case.

Consider `CC1=CC(=O)C2C(C)(C)CCC[C@]2(C)[C@H]1CC[C@H](C)CC(=O)O` (some centres undefined), for which the Potency entry in assay [1] and in assay [2] was “inactive” each time.
